Rows were chosen to be rich in hits. Some 4.8% of all compounds tested hit in one or more screens of this group.
HIF activator – HIF pathway transcriptional activation. 300,000 compounds, 0.32% hits. activation, % at 7.5 µM (by protocol). U2OS HRE-luciferase reporter, luminescence; normalized: DMSO 0%, desferrioxamine 100%;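 active means mean activation of at least 10% of the iron chelator positive control signal, with at least half of replicates also reaching 10%; inconclusive means mean and replicate majority disagree about reaching 10%; inactive means mean and most replicates under 10%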
AI-2 QS modul – modulators of Vibrio harveyi AI-2 quorum sensing system; activity change, % at 7.5 µM; 300,000 compounds, 0.4% hits; Vibrio harveyi JMH597 AI-2 luminescence/OD600 ratio, 9 h; active compounds read low; strain lacks LuxN and CqsS sensors; 0 = neutral-control median; in the data active means activity change below about -75%, passing the limit was not always enough; inconclusive means no clear call, values can overlap the other calls;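 further: luminescence divided by OD600 gain over 9 h not by final OD600 alone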
SUMO Mot1 rescue – blocks SUMOylation pathway, rescuing yeast Mot1-301 growth; S. cerevisiae Mot1-301 growth rescue, ATP luminescence, 38.5C; percent above DMSO median, 100 means doubled; growth rescue, % at 18.8 µM; 320,000 compounds, 1% hits;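 active means every valid replicate shows activation above 250% relative to neutral control wells; inactive means the rest, any valid replicate at or below 250%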;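 further: OY570 slx delta 5 strain wells were the positive control but not used for scaling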
ALR H2O2 inh – blocks human ALR sulfhydryl oxidase activity; purified ALR, DTT oxidation, H2O2 HRP-luminol luminescence; inhibition, % (test concentration not listed); 290,000 compounds, 3.8% hits;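 active means mean replicate inhibition above about 79%, with every replicate also reaching it, limit read from the data; inconclusive means only one of the two criteria met; inactive means mean below limit and not every replicate reaching it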
Target sequence (P55789 whole entry, looked up): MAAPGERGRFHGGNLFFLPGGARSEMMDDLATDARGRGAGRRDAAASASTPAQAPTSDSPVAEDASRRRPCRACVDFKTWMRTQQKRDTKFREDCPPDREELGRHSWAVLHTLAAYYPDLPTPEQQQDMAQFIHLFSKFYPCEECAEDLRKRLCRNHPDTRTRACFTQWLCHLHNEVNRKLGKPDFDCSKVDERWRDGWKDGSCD
The depositor's hits bear a star; ? = inconclusive; . = no result shown.

SMILES | HIF activator | AI-2 QS modul | SUMO Mot1 rescue | ALR H2O2 inh
COC(=O)c1nnn(-c2nonc2N)c1CN1CCc2ccccc21 | 0 | 6 | -12 | 98*
COc1ccc(N2C(=O)CC(Sc3n[nH]c(-c4ccccc4)n3)C2=O)cc1 (stereo unspecified) | 0 | 57 | 147 | 99*
CCOc1ccc(NC(=O)CN(C)C(=O)c2ccccc2CCc2ccccc2)cc1OCC | 0 | 22 | -1 | -26
CCN(CC(=O)Nc1cccc(OC)c1)c1ncnc2sc(C)c(C)c12 | 0 | -12 | 17 | 87*
Cc1cccc(CSc2nnc(-c3ccco3)n2C)c1 | 1 | -21 | 294 | -8
Cn1c(=O)[nH]c(=O)c2c1nc(NCCO)n2CCOc1ccccc1 | 0 | 12 | 4 | 13
Cc1ccc(C)c(C(=O)NC2CC(C)(C)NC(C)(C)C2)c1 | -1 | 8 | 208 | .
O=C(N/N=C/c1c(O)ccc2ccccc12)c1ccc(CO)nc1 | 34* | -35 | -26 | -28
COc1ccccc1-c1cc(C(F)(F)F)nc(S(=O)(=O)CCCC(=O)N2CCCCC2C)n1 (stereo unspecified) | 11* | 21 | 14 | 98*
CCCCN(C(=O)c1cc(CC)c(C)s1)c1c(N)n(CCC)c(=O)[nH]c1=O | 0 | 3 | -4 | -1
O=C(NCC(c1cccnc1)N1CCN(c2ccc(F)cc2)CC1)c1ccc2c(c1)OCO2 (stereo unspecified) | 0 | 55 | 2 | 48
NS(=O)(=O)c1ccc(NC(=S)NC(=O)c2cccs2)cc1 | 0 | 21 | 271 | 11
Cc1cccc(C)c1N=C1SC(CC(=O)Nc2c(C)cccc2C)C(=O)N1CCc1ccccn1 (stereo unspecified) | . | 2 | 468* | 0
CCOC(=O)C1CCN(C(=O)C2CC(=O)N(c3ccc4c(c3)OCCO4)C2)CC1 (stereo unspecified) | 0 | 41 | 1 | -12
CCOc1ccc(NC(=O)CSc2nccn(-c3ccc4c(c3)OCCO4)c2=O)cc1 | 0 | 33 | -13 | 98*
COc1ccc2[nH]c(CN3CCC(n4nccc4NC(=O)C4CC4)CC3)c(C)c2c1 | 0 | 20 | -7 | -6
N#C/C(=C\c1ccc([N+](=O)[O-])o1)C(=O)Nc1ccc(F)cc1 | 1 | 12 | 323* | -19
CSc1nc2ccc3nc(NC(=O)c4ccc(Cl)s4)sc3c2s1 | . | 14 | -15 | 91*
CCOC(=O)c1c(NC(=O)CNCC(O)CO)sc(C)c1C (stereo unspecified) | 0 | -7 | 295* | 4
C=CCNC(=O)N1CCC(c2nc3ccccc3s2)CC1 | 3 | 7 | 0 | -6
CCCc1nn(C)c2c(=O)[nH]c(-c3cc(S(=O)(=O)Nc4ccc(NC(C)=O)cc4)ccc3OCC)nc12 | -1 | 21 | -6 | -4
CCN(CC)CCCN(Cc1cc2cc3c(cc2[nH]c1=O)OCO3)C(=S)NCCCN(C)C | 1 | 13 | 880* | 0
Cc1ccc(S(=O)(=O)N2CCCC2)cc1C(=O)NCCOc1ccccc1 | . | . | -8 | 1
CCN1C(N(C)C)=NC[C@@H]1Cc1ccccc1 | . | . | -21 | .
Cc1nnc2sc(SCC(=O)Nc3ccc(Br)cc3)nn2c1=O | 1 | 12 | 3 | 97*
SMILES | HIF activator | AI-2 QS modul | SUMO Mot1 rescue | ALR H2O2 inh
CCOC(=O)Cc1cc(=O)n2[nH]c(-c3ccc(Cl)cc3)cc2n1 | 0 | 19 | 2 | -12
CCN(CC)c1ccc(/C=N/NC(=O)c2cccc(S(=O)(=O)N3CCOCC3)c2)c(O)c1 | 102* | 2 | -8 | .
O=C(NCC(c1cccnc1)N1CCN(c2ccc(F)cc2)CC1)c1ccco1 (stereo unspecified) | 0 | 19 | 342 | 92*
CCCCSc1nc2ccc(Nc3nc(N4CCOCC4)nc(N4CCOCC4)n3)cc2s1 | 2 | -8 | -10 | 90*
COc1ccc(-c2n[nH]c(=S)n2C2CCCCC2)cc1 | 0 | -5 | -26 | 89*
N#Cc1ccccc1S(=O)(=O)N1CCN(C(=O)c2cn(-c3ccccc3)nc2-c2cccnc2)CC1 | . | . | 0 | 2
CCC(C)(C)C1CCc2[nH]nc(C(=O)NCCCNC(=O)OC(C)(C)C)c2C1 (stereo unspecified) | . | . | -12 | -11
CCN(CC)c1ccc(NC(=S)NC(=O)C2CCC2)cc1 | 3 | 27 | 7 | 99*
CCOC(=O)C1CCN(Cc2ccc(F)c(F)c2)CC1 | 0 | 3 | 3 | 0
CCc1ccc(N2CC(C(=O)Nc3cccc(S(=O)(=O)N4CCCC4)c3)CC2=O)cc1 (stereo unspecified) | 0 | 14 | -2 | -13
N#CC1=C(N)SC2(CCCCC2)SC1c1ccccc1 (stereo unspecified) | 1 | 19 | -8 | 94*
Cc1ccc2nc(-c3ccc(NS(=O)(=O)c4ccc(F)c(F)c4)cc3)sc2c1 | 1 | 41 | 32 | 16
COc1cc(/C(C)=N/N2CCN(c3ccccc3OC)CC2)ccc1O | 3 | 14 | -21 | 99*
CCCCc1ccc(NC(=O)CSc2nc(=O)n(CCCN3CCOCC3)c3c2CCC3)cc1 | 0 | -3 | 536* | 99*
CCCC(=O)n1nc(-c2ccc(C)cc2)nc1NCc1ccco1 | 3 | 4 | 91 | 90*
Cc1cc(-c2n[nH]c(=S)n2/N=C/c2cccc(O)c2)n[nH]1 | 0 | 17 | 0 | 96*
CC(=O)Nc1ccc(NC(=O)CC(c2ccccc2)c2ccccc2)cc1 | -1 | 12 | -5 | -11
CCCCN(C(=O)c1ccncc1)c1c(N)n(CCC)c(=O)[nH]c1=O | . | . | -15 | -1
CCOC(=O)C1=C(c2ccccc2)NC(SCC(=O)Nc2ccc(C)cc2)=C(C#N)C1c1ccco1 (stereo unspecified) | 0 | 32 | 4 | -6
CC(C)c1ccc(NC2CCCN(C(=O)c3cnc4ccccn4c3=O)C2)cc1 (stereo unspecified) | 0 | 14 | 314 | 95*
S=c1[nH]nc(-c2ccco2)n1/N=C/C(Cl)=C/c1ccccc1 | 4 | 57 | -7 | 97*
O=C(c1ccc2ccccc2c1)N1CCOCC1 | -1 | 12 | 6 | -6
Cc1c(CCC(=O)N[C@@H](C)C(=O)O)c(=O)oc2c(C)c3oc4c(c3cc12)CCCC4 | 0 | 5 | 461 | 97*
CCc1c(O)nc(SCC(=O)Nc2ccc(C)cc2)n(C2CCCCC2)c1=O | 0 | 18 | -8 | 98*
CC(C)c1csc(CN2CCC(n3nccc3NC(=O)Cc3ccccc3)CC2)n1 | 0 | 8 | -14 | 0
SMILES | HIF activator | AI-2 QS modul | SUMO Mot1 rescue | ALR H2O2 inh
Cc1ccc(-c2cn(-c3ccccc3F)c(=S)[nH]2)cc1 | 5 | 13 | 9 | 72
CCOC(=O)c1c(C)[nH]c(C)c1S(=O)(=O)N1c2ccccc2CC1C (stereo unspecified) | 32* | -6 | -17 | 1
COc1ccc(CNc2cc(C)ccc2C)c(OC)c1OC | 0 | 11 | 8 | 98*
O=C(CSc1n[nH]c(-c2ccccc2Br)n1)NC(=O)NCc1ccco1 | 0 | 16 | 1 | 1
O=C(CN1C(=O)NC2(CCCC2)C1=O)Nc1nc2ccc(F)cc2s1 | 1 | -46 | 3 | -3
Clc1cnc(N/N=C/c2cccs2)c(Cl)c1 | 3 | 30 | -2 | 86*
COc1cc(/C=N/NS(=O)(=O)c2ccc(Br)cc2)ccc1O | 0 | 18 | -7 | 99*
COc1ccc(-n2c(SCC(=O)Nc3ccccc3OC)nc(O)cc2=O)cc1 | 1 | 22 | 2 | 29

Screening data (PubChem)
